PubChem BioAssay AID493083 (Broad Institute, 2011)
Out of some 2,400 compounds screened, about 95 (4%) were called active. Inconclusive results (about 3%) are left out.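 The calls were made as follows: active = compounds lowering signal whose fitted AC50 is at most ten times the top tested dose; inconclusive = flat fit with moderate inhibition, or poor curve fit; inactive = the rest.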 The list is a sample of the results. Measured potencies and affinities stand elsewhere.

Test: GFP reporter loss versus dox-driven RFP – NIH3T3 R4 cells, cherry-pick, set 3, dose response (AID 493083);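 also: 0% = neutral control wells and -100% = didemnin B positive control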
Settings: NIH3T3 R4 HSF-1 GFP reporter, heat shock, 48 h; series mostly up to 19.5 µM; activity change, negative = inhibition: at the top concentration

Activity change, negative = inhibition, inactive:
NS(=O)(=O)c1ccc(CCNC(=O)c2ccc(C#CC3(O)CCCCC3)cc2)cc1 -11%, COc1cccc(/C=N/NC(=O)c2cnccn2)c1 -11.7%, CC1CCN(CC(=O)c2cccs2)CC1 -0.687%, N/C(=N\OC(=O)Cc1ccccc1[N+](=O)[O-])c1cccnc1 -2.18%, COc1cc(NS(=O)(=O)c2ccc(C)cc2)c2ncccc2c1 152%, Cc1ccc(S(=O)(=O)c2ccc(Oc3ccccc3)cc2)cc1 6.62%, O=C(Cc1ccc(O)cc1)NC1CCCCCC1 2.64%, Fc1ccc(-c2nc3c(-c4ccc(Cl)cc4)cnn3cc2CCN2CCOCC2)cc1 6.99%, COc1ccc(-n2cc([N+](=O)[O-])c(=O)c3ccc(Cl)cc32)cc1 -4.31%, O=[N+]([O-])c1ccc(O)c(C=Nc2ccc3oc(Cc4ccc(Cl)cc4)nc3c2)c1 2.32%, CC(=O)c1ccc(OCC(O)CN2CCN(Cc3ccc4c(c3)OCO4)CC2)cc1 (stereo unspecified) -11.3%, COc1ccc(C(=O)NC(=S)NNC(=O)c2ccco2)cc1 -5.87%, CNC(=S)N(CCc1c(C)[nH]c2ccc(C)cc12)Cc1cc(OC)c(OC)c(OC)c1 6.85%, CC1CCC2(CC1)N=C(N)Nc1nc3ccccc3n12 (stereo unspecified) 22.7%, COc1ccc(C(=O)NNC(=O)c2ccccn2)cc1 1.89%, COc1ccc(OC)c(-c2cc(C(=O)N/N=C/c3cc(OC)c(OC)cc3OC)c3ccccc3n2)c1 6.57%, CC(C)Nc1nnc(Sc2ccc(Cl)cc2[N+](=O)[O-])s1 6.78%, Cc1ccc2nc(CSc3nc(C)ccc3C#N)[nH]c2c1 5.73%, CC(/C=C/c1ccc2c(c1)OCO2)=N/NC(=O)c1ccncc1 25.8%, COCCN(C(=S)Nc1c(C)cccc1C)C(C)c1cccnc1 (stereo unspecified) -2.92%, COCCCn1c(-c2ccco2)nc2ccccc2c1=O -0.204%, N#Cc1c(N)n(-c2ccccc2N)c2nc3ccccc3nc12 -3.31%, COc1ccccc1C(=O)NCC(=O)N/N=C/c1ccc2c(c1)OCO2 3.39%, NS(=O)(=O)c1ccc(NC2=CC(=O)C(=O)c3ccccc32)cc1 -26%, CN(Cc1nc(-c2ccccc2)no1)C(=O)c1ccc2c(c1)OCO2 2.75%, COc1cccc(-c2c(NC(C)=O)n(C)c3ccccc3c2=O)c1 -3.87%, COc1ccc(NC(=O)c2cc(CN3C(=O)c4ccccc4C3=O)ccc2OC)cn1 3.72%, COc1ccc(/C=N/NC(=O)c2cc(-c3cccn3C)n[nH]2)cc1OC 1.97%, C=CCn1c(CCCNC(=O)C(C)(C)C)nc2ccccc21 5.13%, Cc1ccc(NC(=S)NC2CC3CCC(C2)N3Cc2ccco2)cc1C (stereo unspecified) 2.77%, COc1ccc(N2CCN(C(=O)c3ccc(NS(=O)(=O)c4ccccc4)cc3)CC2)cc1 21.2%
